Reference: PubChem BioAssay AID1159580 (chemical genetic matrix, 2015)
In all, about 5,500 compounds went through this assay and about 2,000 (36%) were called active. Roughly 18% stayed inconclusive and do not appear here. Cut-off read from the data, not from the text of the source: active = normalized growth mostly below about 0.91 (no sharp cut-off); inconclusive = no clear call, values can overlap the other calls; inactive = mostly above about 0.92. The list shows a part of the results.

Experiment: chemical genetic growth profiling, strain panel (AID 1159580);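 note: tested at 20 µM; growth read once vehicle control cultures reached saturation at 30 °C; 1 = growth at the plate median or of vehicle wells; lower values mean less growth of the strain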
Conditions: S. cerevisiae deletion strains, growth OD
[1] = locus YHR030C, strain SLT2, active compounds read low
[2] = locus YHR079C, strain IRE1, active compounds read low
[3] = locus YJL095W, strain BCK1, active compounds read low
[4] = locus YJR066W, strain TOR1, active compounds read low
[5] = locus YLR113W, strain HOG1, active compounds read low
[6] = locus YNL183C, strain NPR1, active compounds read low
[7] = locus YOR231W, strain MKK1, active compounds read low
[8] = locus YPL256C, strain CLN2, active compounds read low

Measured: normalized growth

CSc1ccc(C(=O)c2[nH]c(=O)[nH]c2C)cc1
inactive: locus YAL013W, strain DEP1, active compounds read low 0.943 | locus YAL040C, strain CLN3, active compounds read low 1.06 | locus YCL061C, strain MRC1 (second series), active compounds read low 0.991 | locus YDR363W, strain ESC2, active compounds read low 0.934 | locus YER002W, strain NOP16, active compounds read low 0.978 | locus YGR078C, strain PAC10, active compounds read low 1 | locus YMR307W, strain GAS1, active compounds read low 1.01 | locus YNL128W, strain TEP1, active compounds read low 0.981 | locus YNL175C, strain NOP13, active compounds read low 0.985 | locus YNL197C, strain WHI3, active compounds read low 0.994 | locus YNL224C, strain SQS1, active compounds read low 0.994 | locus YOR083W, strain WHI5 (second series), active compounds read low 0.96

CC[C@@H]1OC(=O)C[C@@H](O)[C@H](C)[C@@H](O[C@@H]2O[C@H](C)[C@@H](O)[C@H](N(C)C)[C@H]2O)[C@@H](CCN2C[C@H](C)C[C@H](C)C2)C[C@@H](C)C(=O)/C=C/C(C)=C\[C@@H]1CO[C@@H]1O[C@H](C)[C@@H](O)[C@@H](OC)[C@H]1OC
inactive: locus YAL021C, strain ccr4, active compounds read low 1 | locus YAL026C, strain drs2, active compounds read low 0.994 | locus YAL030W, strain snc1, active compounds read low 0.996 | locus YBL061C, strain skt5, active compounds read low 0.99 | locus YBR009C, strain hhf1, active compounds read low 1 | locus YBR023C, strain chs3, active compounds read low 0.997 | locus YBR171W, strain sec66, active compounds read low 1.01 | locus YBR231C, strain swc5, active compounds read low 0.986 | locus YBR279W, strain paf1, active compounds read low 0.982 | locus YCL011C, strain gbp2, active compounds read low 0.971 | locus YCL016C, strain dcc1, active compounds read low 0.967 | locus YCL069W, strain vba3, active compounds read low 1.02 | locus YCR088W, strain abp1, active compounds read low 1.01 | locus YDL005C, strain med2, active compounds read low 0.994 | locus YDL040C, strain nat1, active compounds read low 0.996 | locus YDR001C, strain nth1, active compounds read low 1.01 | locus YDR069C, strain doa4, active compounds read low 0.992 | locus YDR137W, strain rgp1, active compounds read low 1 | locus YDR159W, strain sac3, active compounds read low 0.931 | locus YDR195W, strain ref2 0.972 | locus YDR297W, strain sur2, active compounds read low 1.01 | locus YDR334W, strain swr1, active compounds read low 0.995 | locus YDR335W, strain msn5, active compounds read low 1.01 | locus YDR392W, strain spt3, active compounds read low 0.887 | locus YEL003W, strain gim4, active compounds read low 1.01 | locus YEL037C, strain rad23, active compounds read low 1.01 | locus YEL061C, strain CIN8 (second series), active compounds read low 1.01 | locus YER015W, strain faa2, active compounds read low 1 | locus YER016W, strain bim1, active compounds read low 0.993 | locus YER111C, strain swi4, active compounds read low 1 | locus YER155C, strain BEM2 (second series), active compounds read low 1 | locus YFR010W, strain ubp6, active compounds read low 1 | locus YGL167C, strain pmr1, active compounds read low 1 | locus YGL173C, strain kem1, active compounds read low 0.981 | locus YGL227W, strain vid30, active compounds read low 0.987 | locus YGL240W, strain doc1, active compounds read low 0.975 | locus YGL253W, strain hxk2, active compounds read low 1.01 | locus YHR013C, strain ard1, active compounds read low 0.955 | locus YHR027C, strain rpn1, active compounds read low 1 | [1] 0.978 | [2] 0.971 | locus YHR142W, strain chs7, active compounds read low 0.983 | locus YJL092W, strain hpr5, active compounds read low 1.01 | locus YJL095W, strain BCK1 (second series), active compounds read low 0.996 | [3] 0.974 | locus YJL115W, strain asf1, active compounds read low 1.01 | locus YJL129C, strain trk1, active compounds read low 1 | locus YJL154C, strain vps35, active compounds read low 1.02 | locus YJL164C, strain tpk1, active compounds read low 1.03 | locus YJL166W, strain qcr8, active compounds read low 1.02 | [4] 0.939 | locus YKL160W, strain elf1, active compounds read low 0.974 | locus YKR026C, strain gcn3, active compounds read low 0.997 | locus YKR091W, strain srl3, active compounds read low 1 | locus YLL001W, strain dnm1, active compounds read low 1 | locus YLL026W, active compounds read low 0.993 | locus YLL041C, strain sdh2, active compounds read low 1.01 | locus YLR027C, strain aat2, active compounds read low 0.994 | [5] 1 | locus YLR221C, strain rsa3, active compounds read low 0.99 | locus YLR258W, strain gsy2, active compounds read low 0.992 | locus YLR262C, strain YPT6 (second series), active compounds read low 1.03 | locus YLR320W, strain mms22, active compounds read low 0.981 | locus YLR342W, strain FKS1, active compounds read low 0.984 | locus YLR357W, strain rsc2, active compounds read low 0.987 | locus YLR370C, strain arc18, active compounds read low 0.99 | locus YLR384C, strain iki3, active compounds read low 0.981 | locus YML120C, strain ndi1, active compounds read low 1.01 | locus YMR058W, strain fet3, active compounds read low 1 | locus YMR125W, strain sto1, active compounds read low 0.996 | locus YMR129W, active compounds read low 1 | locus YMR205C, strain PFK2, active compounds read low 1.01 | locus YMR231W, strain pep5, active compounds read low 1 | locus YNL071W, strain lat1, active compounds read low 1.02 | [6] 0.955 | locus YNL209W, strain ssb2, active compounds read low 1 | locus YNL248C, strain rpa49, active compounds read low 1 | locus YNL322C, strain KRE1 (second series), active compounds read low 0.997 | locus YNR049C, strain mso1, active compounds read low 1 | locus YOR001W, strain rrp6, active compounds read low 0.994 | locus YOR070C, strain gyp1, active compounds read low 0.999 | locus YOR080W, strain dia2, active compounds read low 1.01 | locus YOR083W, strain WHI5, active compounds read low 0.943 | locus YOR106W, strain vam3, active compounds read low 1.01 | [7] 0.976 | locus YOR265W, strain rbl2, active compounds read low 1 | locus YOR270C, strain vph1, active compounds read low 0.976 | locus YOR290C, strain snf2, active compounds read low 0.978 | locus YPL051W, strain arl3, active compounds read low 0.998 | locus YPL078C, strain atp4, active compounds read low 0.991 | locus YPL106C, strain sse1, active compounds read low 0.963 | locus YPL240C, strain hsp82, active compounds read low 1 | [8] 0.952

O=S(=O)(NCc1cc(Cl)cc(Cl)c1)c1cc(C(F)(F)F)cc(C(F)(F)F)c1
inactive: locus YAR019C, strain CDC15, active compounds read low 1 | locus YBL105C, strain PKC1, active compounds read low 0.994 | locus YBR135W, strain CKS1, active compounds read low 0.998 | locus YBR136W, strain MEC1, active compounds read low 0.998 | locus YBR160W, strain CDC28, active compounds read low 0.998 | locus YDL017W, strain CDC7, active compounds read low 0.998 | locus YDL028C, strain MPS1, active compounds read low 0.994 | locus YDL101C, strain DUN1, active compounds read low 0.994 | locus YDL108W, strain KIN28, active compounds read low 0.997 | locus YDL132W, strain cdc53, active compounds read low 0.987 | locus YDL214C, strain PRR2, active compounds read low 0.935 | locus YDR052C, strain DBF4, active compounds read low 0.996 | locus YDR054C, strain cdc34, active compounds read low 0.985 | locus YDR226W, strain ADK1, active compounds read low 0.992 | locus YDR477W, strain SNF1, active compounds read low 0.912 | locus YER123W, strain YCK3, active compounds read low 0.907 | locus YER133W, strain GLC7, active compounds read low 0.928 | locus YFL009W, strain cdc4, active compounds read low 0.992 | locus YFL029C, strain CAK1, active compounds read low 1 | locus YFR003C, strain YPI1, active compounds read low 0.996 | locus YFR019W, strain FAB1, active compounds read low 0.902 | locus YFR028C, strain CDC14, active compounds read low 0.997 | locus YGR040W, strain KSS1, active compounds read low 0.894 | locus YGR052W, strain FMP48, active compounds read low 0.878 | locus YGR092W, strain DBF2, active compounds read low 0.881 | [2] 0.835 | locus YHR082C, strain KSP1, active compounds read low 0.896 | locus YHR205W, strain SCH9, active compounds read low 0.908 | locus YIL147C, strain SLN1, active compounds read low 0.996 | [3] 0.875 | locus YJL128C, strain PBS2, active compounds read low 0.923 | locus YJL157C, strain FAR1, active compounds read low 0.926 | locus YJR016C, strain ILV3, active compounds read low 0.995 | locus YJR066W, strain TOR1 (second series), active compounds read low 0.947 | [4] 0.955 | locus YKL048C, strain ELM1, active compounds read low 0.954 | locus YKL067W, strain YNK1, active compounds read low 0.961 | locus YKL101W, strain HSL1, active compounds read low 0.907 | locus YKL193C, strain SDS22, active compounds read low 0.998 | locus YKL203C, strain TOR2, active compounds read low 0.982 | locus YLR133W, strain CKI1, active compounds read low 0.918 | locus YLR403W, strain SFP1, active compounds read low 0.939 | locus YML070W, strain DAK1, active compounds read low 0.915 | locus YMR001C, strain CDC5, active compounds read low 0.996 | locus YMR205C, strain PFK2 (second series), active compounds read low 0.954 | locus YMR277W, strain FCP1, active compounds read low 0.996 | locus YNL006W, strain LST8, active compounds read low 0.991 | locus YNL020C, strain ARK1, active compounds read low 0.899 | locus YNL161W, strain CBK1, active compounds read low 0.999 | [6] 1.01 | locus YNL207W, strain RIO2, active compounds read low 1 | locus YNL222W, strain SSU72, active compounds read low 0.996 | locus YNL307C, strain MCK1 (second series), active compounds read low 0.765 | locus YOL078W, strain AVO1, active compounds read low 0.997 | locus YOL136C, strain PFK27, active compounds read low 0.895 | locus YOR061W, strain CKA2, active compounds read low 0.935 | locus YOR119C, strain RIO1, active compounds read low 0.982 | [7] 0.933 | locus YOR329C, strain SCD5, active compounds read low 0.995 | locus YPL031C, strain PHO85, active compounds read low 0.897 | locus YPL153C, strain RAD53, active compounds read low 0.912 | locus YPL204W, strain HRR25, active compounds read low 0.888 | locus YPL209C, strain IPL1, active compounds read low 0.997 | [8] 0.87 | locus YPR025C, strain CCL1, active compounds read low 0.995 | locus YPR106W, strain ISR1, active compounds read low 0.997 | locus YPR111W, strain DBF20, active compounds read low 0.989 | strain NNK1, active compounds read low 0.988 | strain TSCII, active compounds read low 0.999
active: [1] 0.621 | [5] 0.803
